{"source": "PubChem BioAssay (EPA / NIEHS)", "key": {"[1]": {"assay": "BSK_BT_PBMCCytotoxicity: PBMC Cytotoxicity Assessment in the BioMAP Diversity Plus: BT Assay (AID 2284225);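 also: PBMC viability measured by Alamar Blue dye reduction fluorescence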", "settings": "primary human B cells with PBMC", "summary_of_the_method": "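75,000 cells/well; cpd 1 h → SEB + TSST-1 (20 ng/mL final each) → 90 h → Alamar Blue 6 h → fluor. 546/580 nm. DMSO = neg. control/baseline.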"}, "[2]": {"read-out": "Secreted IgG (sIgG), gene 3500", "assay": "BSK_BT_sIgG: BioMAP Diversity Plus: BT Assay for Secreted IgG (sIgG) Biomarker Activity (AID 2284226)", "settings": "primary human B cells with PBMC", "summary_of_the_method": "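B cells co-cultured with PBMC were dosed with chemical and secreted IgG quantified by ELISA at 24 h. Activity was fitted in the positive direction relative to DMSO as negative control and baseline.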"}, "[3]": {"assay": "CCTE_Mundy_HCI_hNP1_Pro_ResponderAvgInten: CCTE's Proliferation Assay in human neuroprogenitor cells, Mundy Lab (AID 2284224; active = hit-call score of the fitted dose curve at least 0.9, where 1 is the maximum)", "procedure": "CCTE_Mundy_HCI_hNP1_Pro is a multiplexed, cell-based-readout assay that uses neural stem cells derived from a neuroepithelial cell lineage of WA09 embryonic cells with measurements taken at 26.25 hours after chemical dosing in a microplate: 96-well plate.CCTE_Mundy_HCI_hNP1_Pro_ResponderAvgInten is one of three components of the CCTE_Mundy_HCI_hNP1_Pro assay. It measures proliferation related to percentage of BrdU positive cells using High Content Imaging of fluorescently labelled markers.Data from the assay component CCTE_Mundy_HCI_hNP1_Pro_ResponderAvgInten was analyzed at the endpoint CCTE_Mundy_HCI_hNP1_Pro_ResponderAvgInten in the positive analysis fitting direction relative to DMSO as the negative control and baseline of activity. Using a type of growth reporter, loss -of-signal activity can be used to understand viability effects.\nHuman neural progenitor cells (hNP1) were obtained as cryopreserved cells from ArunA Biomedical, Athens Georgia. Cells are plated on pre-coated poly-L-ornithine/laminin clear bottom and opaque 96 well plates (day 0). Plates are placed in a 37 °C, 5% CO2 incubator for 40 to 44 hours at which time plates are removed from the incubator and 10 uL of a freshly made chemical solution is added to each well. Twenty hours after the addition of the chemicals, the clear plates are removed from the incubator and 11 uL of a BrdU solution is added to each well. The plates are returned to the incubator for four hours. After four hours, the plates are fixed with a 4% paraformaldehyde solution."}, "[4]": {"assay": "CCTE_Mundy_HCI_Cortical_Synap_Neur_Matur_SynapseCount: CCTE's Synaptogenesis and Neurite Maturation Assay in rat cortical cells for Synapse Count, Mundy Lab (AID 2284218)", "summary_of_the_method": "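Rat primary cortical cells in 96-well plates received AraC at DIV 5 and were dosed with chemicals at DIV 7 with media change, through DIV 12 (288.33 h). Synapses per neuron counted by high-content imaging of MAP2/synaptophysin/Hoechst staining, versus DMSO baseline.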"}, "[5]": {"assay": "CCTE_Mundy_HCI_hN2_NOG_NeuriteCount: CCTE's Neurite Outgrowth Assay in human hN2 cells for Neurite Count, Mundy Lab (AID 2284219; active = hit-call score of the fitted dose curve at least 0.9, where 1 is the maximum)", "procedure": "CCTE_Mundy_HCI_hN2_NOG is a multiplexed, cell-based-readout assay that uses immature neurons derived from hNP1 neuroprogenitor cells with measurements taken at 50.33 hours after chemical dosing in a microplate: 96-well plate.CCTE_Mundy_HCI_hN2_NOG_NeuriteCount is one of four components of the CCTE_Mundy_HCI_hN2_NOG assay. It measures neurite outgrowth related to number of neurites using High Content Imaging of fluorescently labelled markers.[…] Using a type of morphology reporter, loss -of-signal activity can be used to understand developmental effects.\nExposure starts 2 hours post-plating by adding 10 ul of the working solution to 90 ul of media in the wells for a 1/10 dilution. Forty-eight hours after chemical treatment cells are fixed by direct addition of 100 ul of warm (37C) Dulbecco's phosphate buffered saline (DPBS) fixative solution containing 8% paraformaldehyde, 8% sucrose, and 0.1% of 3 mg/ml Hoechst 33342 into each well. Primary antibodies are prepared by dilution in Immunocytochemical Staining Buffer (ISB), 10X Dulbecco's PBS, 0.1% Saponin, 5% Bovine Serum Albumin, 0.5% NaN3 (Sodium Azide) and betaIII-tubulin (rabbit anti-betaIII-tubulin, 1:800) followed by Alexa Fluor-488 secondary (1:500) to label neuronal cell bodies and neurites. A Cellomics ArrayScan VTi HCS Reader is used for automated image acquisition and analysis of neurite outgrowth."}, "[6]": {"assay": "CCTE_Mundy_HCI_hN2_NOG_NeuriteLength: CCTE's Neurite Outgrowth Assay in human hN2 cells for Neurite Length, Mundy Lab (AID 2284220; active = hit-call score of the fitted dose curve at least 0.9, where 1 is the maximum)", "summary_of_the_method": "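Using βIII-tubulin immunofluorescence and Hoechst nuclear counterstain, this component quantifies neurite length in hNP1-derived neurons.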"}, "[7]": {"assay": "CCTE_Mundy_HCI_hN2_NOG_NeuronCount: CCTE's Neurite Outgrowth Assay in human hN2 cells for Neuron Count, Mundy Lab (AID 2284221; active = hit-call score of the fitted dose curve at least 0.9, where 1 is the maximum)", "summary_of_the_method": "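Read-out is the number of betaIII-tubulin-positive neurons imaged by automated high-content analysis, with DMSO as negative control.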"}, "[8]": {"assay": "CCTE_Mundy_HCI_Cortical_Synap_Neur_Matur_NeuriteCount: CCTE's Synaptogenesis and Neurite Maturation Assay in rat cortical cells for Neurite Count, Mundy Lab (AID 2284222);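 also: exposure from day 7 to day 12 in vitro with readout at day 12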", "summary_of_the_method": "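Rat cortical neurons, 96-well; AraC DIV 5; chemical + media change DIV 7; end DIV 12. Fix PFA/Hoechst, anti-MAP2 + anti-synaptophysin IF. HCI neurite count vs DMSO baseline.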"}, "[9]": {"assay": "CCTE_Mundy_HCI_Cortical_Synap_Neur_Matur_CellBodySpotCount: CCTE's Synaptogenesis and Neurite Maturation Assay in rat cortical cells for Cell Body Spot Count, Mundy Lab (AID 2284223)", "summary_of_the_method": "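Primary rat cortical cultures, AraC added at DIV 5; dosed DIV 7 through DIV 12 […]. Fixed, stained for MAP2 and synaptophysin with Hoechst; cell body-associated synaptophysin puncta per neuron counted by high-content imaging, loss vs DMSO.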"}}, "note": "“And” between values parts separate entries of the source, which are not always exact repeats. Equal values may be shown once. Results filed as inconclusive are left out. Some structures have more than one record in an assay (separate samples or runs), and their calls can disagree. The source made the active and inactive calls. The calls were made as follows, unless noted: active = hit-call score of the fitted dose curve at least 0.9, where 1 is the maximum; inactive = score below 0.9.", "data": [{"smiles": "CCOC(=O)CN[C@@H](C(=O)N1CC[C@H]1C(=O)NCc1ccc(/C(N)=N/O)cc1)C1CCCCC1", "values": [{"measurement": "outcome", "setting": "[1]", "value": "inactive"}, {"measurement": "outcome", "setting": "[2]", "value": "inactive"}]}, {"smiles": "Cc1cccc2c1ccc1ccccc12", "values": [{"measurement": "outcome", "setting": "[1]", "value": "inactive"}, {"measurement": "AC50", "setting": "[2]", "value": "26.6 µM (active)"}]}, {"smiles": "OCCN1CN(CCO)CN(CCO)C1", "values": [{"measurement": "AC50", "setting": "[1]", "value": "30.2 µM (active)"}, {"measurement": "AC50", "setting": "[2]", "value": "29.2 µM (active)"}]}, {"smiles": "CN(CCO)S(=O)(=O)C(F)(F)C(F)(F)C(F)(F)C(F)(F)C(F)(F)C(F)(F)C(F)(F)C(F)(F)F", "values": [{"measurement": "outcome", "setting": "[1]", "value": "inactive"}, {"measurement": "outcome", "setting": "[2]", "value": "inactive"}]}, {"smiles": "O=C(CC(=O)C(F)(F)C(F)(F)C(F)(F)F)c1cccs1", "values": [{"measurement": "outcome", "setting": "[3]", "value": "inactive"}, {"measurement": "AC50", "setting": "[1]", "value": "45 µM (active) and 39 µM (active)"}, {"measurement": "AC50", "setting": "[2]", "value": "19 µM (active) and 20.1 µM (active)"}]}, {"smiles": "O=C(NCc1ncc(C(F)(F)F)cc1Cl)c1c(Cl)cccc1Cl", "values": [{"measurement": "outcome", "setting": "[1]", "value": "inactive"}, {"measurement": "AC50", "setting": "[2]", "value": "9.52 µM (active)"}]}, {"smiles": "OCC(F)(F)C(F)(F)C(F)(F)C(F)(F)C(F)(F)C(F)(F)C(F)(F)C(F)(F)C(F)(F)C(F)(F)C(F)(F)F", "values": [{"measurement": "outcome", "setting": "[3]", "value": "inactive"}, {"measurement": "AC50", "setting": "[1]", "value": "0.0655 µM (active)"}, {"measurement": "outcome", "setting": "[1]", "value": "inactive"}, {"measurement": "outcome", "setting": "[2]", "value": "inactive"}]}, {"smiles": "CCCCCCCCCCCCCCCCCC[N+](C)(C)Cc1ccccc1", "values": [{"measurement": "AC50", "setting": "[1]", "value": "4.83 µM (active)"}, {"measurement": "AC50", "setting": "[2]", "value": "0.66 µM (active)"}]}, {"smiles": "CN(Cc1cnc2nc(N)nc(N)c2n1)c1ccc(C(=O)N[C@@H](CCC(=O)O)C(=O)O)cc1", "values": [{"measurement": "outcome", "setting": "[4]", "value": "inactive"}, {"measurement": "outcome", "setting": "[5]", "value": "inactive"}, {"measurement": "outcome", "setting": "[6]", "value": "inactive"}, {"measurement": "outcome", "setting": "[7]", "value": "inactive"}, {"measurement": "outcome", "setting": "[8]", "value": "inactive"}, {"measurement": "outcome", "setting": "[9]", "value": "inactive"}, {"measurement": "outcome", "setting": "[1]", "value": "inactive"}, {"measurement": "AC50", "setting": "[2]", "value": "662 nM (active) and 100 nM (active)"}]}, {"smiles": "CCCCCc1ccc(O)cc1", "values": [{"measurement": "outcome", "setting": "[1]", "value": "inactive"}, {"measurement": "AC50", "setting": "[2]", "value": "20 µM (active)"}]}, {"smiles": "Nc1ccn([C@@H]2O[C@H](CO)[C@@H](O)C2O)c(=O)n1", "note": "(stereo not given in full)", "values": [{"measurement": "AC50", "setting": "[4]", "value": "16 µM (active)"}, {"measurement": "outcome", "setting": "[5]", "value": "inactive"}, {"measurement": "outcome", "setting": "[6]", "value": "inactive"}, {"measurement": "AC50", "setting": "[7]", "value": "1.47 µM (active)"}, {"measurement": "outcome", "setting": "[9]", "value": "inactive"}, {"measurement": "AC50", "setting": "[3]", "value": "0.0896 µM (active)"}]}]}
